Compounds with a hit are over-represented: about 2.4% of the library has one in this group of screens.
NOD2-RIPK2 inh = blocks binding of human NOD2 to RIPK2; O43353; CHO BLA complementation NOD2-RIPK2, CCF4 ratio; inhibition, % at 4.98 µM; 360,000 tested, 0.38% active; in the data active means inhibition above about 21%;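 further: 0% = vehicle only and 100% = reference blocker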
ANO1 block = inhibitors of mouse TMEM16A calcium-activated chloride channel; Q8BHY3; HEK293 TMEM16A/YFP iodide influx fluorescence, ionomycin; normalized B-score (activity score, 25-100; higher = stronger inhibition) at 10 µM; 310,000 tested, 1.2% active;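 active means ratio plate-corrected score three or more library SD toward inhibition, starting fluorescence score within five deviations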;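 further: score derived from kinetic fluorescence span divided by baseline fluorescence per well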
TLR4 MyD88 comp = blocks binding of human TLR4 to MyD88; HeLa CL3-4 TLR4/MyD88 BLA complementation, FRET ratio; inhibition, % at 8.4 µM; 200,000 tested, 0.18% active; in the data active means inhibition above about 25%;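 further: 0% = vehicle and 100% = reference inhibitor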
ANO1 activ = activators or potentiators of mouse TMEM16A chloride channel; Q8BHY3; HEK293 TMEM16A/YFP-H148Q/I152L, iodide quench fluorescence; stronger effect = lower value; B-score at 10 µM; 340,000 tested, 0.3% active; AID 623877;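 active means fluorescence-ratio B-score plate-corrected deviation score at least 3 library SD below zero, with starting fluorescence score within 5 deviations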;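 further: channel opened by trigger with iodide after compound preincubation; score built on the fluorescence ratio of max minus min over baseline; more negative score means more quench and so TMEM16A activation or potentiation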
TLR9-MyD88 inh = inhibitors of human TLR9-MyD88 binding | 340,000 tested, 0.21% active | Q9NR96+Q99836 | CHO BLA complementation TLR9-MyD88, CCF4 FRET ratio | inhibition, % at 4.98 µM;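 active means inhibition above the mean over all tested compounds plus 3 SD, cut at about 21% in these data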;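 further: 0% = DMSO only wells and 100% = clavulanate BLA inhibitor control wells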
m5-HT2A agonist = mouse HTR2A agonism via beta-arrestin recruitment | AID 624169 | 360,000 tested, 0.66% active | CHO-K1 mHTR2A beta-arrestin complementation, luminescence; percent of 30 µM serotonin response | P35363 | activation, % at 7.6 µM;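 active means activation above a run cutoff, the mean activation of all tested compounds plus 3 SD, cut at about 14% in these data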;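 further: 0% = plate median of compound wells and 100% = 30 µM serotonin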
TLR9-MyD88 conf = confirmation of human TLR9-MyD88 binding inhibitors | shares compounds with TLR9-MyD88 inh | CHO TLR9/MyD88 BLA complementation, CCF4 FRET ratio | inhibition, % at 4.98 µM | 680 tested, 51% active | AID 540250;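 active means mean inhibition across three repeats above about 21% taken from the earlier screen, limit read from the data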;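 further: blue over green emission ratio reports constitutive TLR9 MyD88 association via BLA complementation; 0% = DMSO vehicle wells and 100% = clavulanate BLA inhibitor wells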
Target sequence (Q9NR96 whole entry, looked up): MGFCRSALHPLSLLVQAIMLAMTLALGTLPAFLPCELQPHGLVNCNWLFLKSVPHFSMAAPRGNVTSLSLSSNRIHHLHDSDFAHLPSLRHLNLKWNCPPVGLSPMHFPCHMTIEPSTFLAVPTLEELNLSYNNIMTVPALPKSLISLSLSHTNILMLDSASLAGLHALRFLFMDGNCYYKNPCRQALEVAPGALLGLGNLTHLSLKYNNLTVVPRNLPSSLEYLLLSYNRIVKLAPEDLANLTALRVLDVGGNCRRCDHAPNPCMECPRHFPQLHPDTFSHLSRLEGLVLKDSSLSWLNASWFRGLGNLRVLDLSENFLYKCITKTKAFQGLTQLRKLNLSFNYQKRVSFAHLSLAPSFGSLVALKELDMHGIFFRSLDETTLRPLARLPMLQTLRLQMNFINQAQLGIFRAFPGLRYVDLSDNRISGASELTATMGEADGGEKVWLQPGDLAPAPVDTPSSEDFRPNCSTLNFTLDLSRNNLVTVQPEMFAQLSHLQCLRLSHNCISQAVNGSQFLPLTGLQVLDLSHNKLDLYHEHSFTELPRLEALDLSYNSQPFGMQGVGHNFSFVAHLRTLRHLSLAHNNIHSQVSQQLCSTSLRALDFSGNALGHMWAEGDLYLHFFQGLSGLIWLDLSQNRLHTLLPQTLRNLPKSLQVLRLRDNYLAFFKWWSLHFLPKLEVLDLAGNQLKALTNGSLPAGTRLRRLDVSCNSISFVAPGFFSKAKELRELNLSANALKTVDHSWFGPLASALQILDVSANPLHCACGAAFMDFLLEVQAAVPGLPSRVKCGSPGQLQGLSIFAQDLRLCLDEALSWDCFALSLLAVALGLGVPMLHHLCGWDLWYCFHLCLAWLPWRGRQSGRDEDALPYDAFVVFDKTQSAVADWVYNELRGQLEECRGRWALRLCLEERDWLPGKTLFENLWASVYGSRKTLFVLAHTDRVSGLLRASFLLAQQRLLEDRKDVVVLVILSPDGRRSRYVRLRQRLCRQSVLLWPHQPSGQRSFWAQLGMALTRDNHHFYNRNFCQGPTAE
BLA counter-1 = beta-lactamase reporter inhibition, counter-screen artifact; shares compounds with TLR9-MyD88 inh; CHO-BLA cells, CCF4 FRET ratio, BLA reporter; inhibition, % at 4.98 µM; 680 tested, 7% active; AID 540251;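 active means mean inhibition above a 50% cutoff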;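 further: counterscreen of TLR9-MyD88 hits on CMV-driven BLA in CHO-K1 cells; 0% = DMSO alone and 100% = clavulanate blocking BLA; higher means less blue over green ratio so more BLA blockade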
TLR9 CHO tox = counter-screen for TLR9-MyD88 inhibitors: cytotoxicity in CHO cells | shares compounds with TLR9-MyD88 inh | luminescence | inhibition, % at 4.98 µM | 680 tested, 39% active | AID 588336; in the data active means inhibition above about 11%
NOD2 RIPK2 conf = confirmation of human NOD2-RIPK2 interaction inhibitors. CHO cells, NOD2-RIPK2 BLA complementation, CCF4 FRET. 1,200 tested, 70% active. AID 624370. shares compounds with NOD2-RIPK2 inh. inhibition, % at 4.98 µM;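 active means mean inhibition across replicates above a set limit taken from the earlier primary screen, cut at about 21% in these data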;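 further: 0% = DMSO-only wells and the high end = clavulanate BLA-blocked wells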
BLA counter-2 = NOD2-RIPK2 counterscreen BLA reporter activity; shares compounds with NOD2-RIPK2 inh; CHO BLA reporter, CCF4 FRET ratio; inhibition, % at 4.98 µM; 1,200 tested, 57% active; AID 624371;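 active means mean inhibition above the low-control mean inhibition plus three low-control SD, cut at about 11% in these data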;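 further: 0% = DMSO only wells and 100% = clavulanate high control wells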
* hit, by the source's call; i = inactive; nt = no result given.

SMILES | NOD2-RIPK2 inh | ANO1 block | TLR4 MyD88 comp | ANO1 activ | TLR9-MyD88 inh | m5-HT2A agonist | TLR9-MyD88 conf | BLA counter-1 | TLR9 CHO tox | NOD2 RIPK2 conf | BLA counter-2
COc1ccc(OC)c2c1C(=O)C(Cl)=C(Cl)C2=O | 86* | i | nt | i | 46* | -2 | 70* | 24 | 97* | 88* | 34*
CCCCC1C(=O)N(c2ccccc2)N(c2ccc(O)cc2)C1=O (configuration not stated) | 68* | i | nt | i | 29* | 8 | 6 | -1 | 82* | 29* | 4
Clc1ccccc1/C=N/NC1=Nc2cccc3cccc1c23 | 36* | i | 14 | i | 31* | -1 | 13 | 12 | 11* | 30* | 29*
CN(C)c1ccc(/C=C/c2nc3ccccc3c(=O)n2CCO)cc1 | 35* | i | nt | i | 45* | 4 | 3 | 5 | 6 | 20 | 28*
COc1ccccc1C(=O)NCC(=O)N1CCN(S(=O)(=O)c2ccccc2C(F)(F)F)CC1 | 10 | nt | nt | i | 1 | 2 | nt | nt | nt | nt | nt
CCS(=O)(=O)c1ncc(Cl)c(C(=O)Nc2ccc(S(=O)(=O)N(C)c3ccccc3)cc2)n1 | 99* | i | nt | i | 55* | -11 | 54* | 50* | 100* | 96* | 54*
Cn1c(=O)c([N+](=O)[O-])c(Cl)c2ccccc21 | 86* | nt | 9 | i | 47* | -9 | 62* | 7 | 97* | 93* | 27*
COc1ccc(OC)c(CCNC(=O)Cc2ccc(NC3=NC4CS(=O)(=O)CC4S3)cc2)c1 (configuration not stated) | -6 | i | nt | i | -2 | 0 | nt | nt | nt | nt | nt
CCCNC(=O)Nc1cc(S(=O)(=O)CC)ccc1O | -1 | i | nt | i | -3 | 2 | nt | nt | nt | nt | nt
Cc1cccc(OCC(O)CN2CCNCC2)c1 (configuration not stated) | 0 | i | nt | i | -3 | 1 | nt | nt | nt | nt | nt
CC(=O)OCCn1c2nc(=O)[nH]c(=O)c-2nc2cc(C)c(C)cc21 | 23* | i | nt | i | 21* | 5 | 5 | 6 | 3 | 20 | 23*
COc1ccc(NC(=O)CSc2nnc3ccc(-c4ccncc4)nn23)cc1OC | -8 | i | 18 | i | 6 | -1 | nt | nt | nt | nt | nt
Cc1ccc(C2=CC(c3ccccc3)n3ncnc3N2)cc1 (configuration not stated) | 52* | i | nt | i | 41* | -1 | 9 | 6 | -2 | 19 | 21*
CC(C)Oc1nc(-c2ccc(Cl)cc2)nc2ccccc12 | -10 | i | nt | i | -12 | -3 | nt | nt | nt | nt | nt
COc1ccc(CC2=CC(=O)c3ccccc3C2=O)cc1 | 63* | i | nt | i | 24* | -10 | 8 | -8 | 84* | 48* | -9
COC(=O)c1cc(=O)n(Cc2ccccc2)c(=NCc2ccccc2)s1 | nt | i | -2 | nt | nt | nt | nt | nt | nt | nt | nt
CCOc1ccc(C(=O)NCC(C)C)cc1 | -6 | i | 1 | i | 5 | 3 | nt | nt | nt | nt | nt
C[C@H]1CN=C(Nc2ccccc2)N1CC1CCC1 | -11 | i | nt | i | 4 | 6 | nt | nt | nt | nt | nt
CC(C)(C)c1cc(C2=CSC3=NCCN23)cc(C(C)(C)C)c1O | 24* | i | nt | i | 21* | 6 | 14 | 16 | 2 | 33* | 17*
COc1ccc(OC)c(NC(=O)c2nc(S(=O)(=O)Cc3ccccc3)ncc2Cl)c1 | 94* | i | nt | i | 57* | -10 | 53* | 44 | 99* | 102* | 49*
NC1=NC[C@H](Cc2ccc(O)cc2)N1CCCCC1CCCCC1 | -7 | i | nt | i | -1 | -13 | nt | nt | nt | nt | nt
COc1ccc(C(=O)/C=C/c2ccc(N(C)C)cc2)c(OC)c1 | 59* | i | nt | i | 36* | 6 | 29* | 31 | 0 | 62* | 66*
CC(C)CSc1nnc2c(n1)[nH]c1ccccc12 | -8 | i | 5 | i | -3 | 2 | nt | nt | nt | nt | nt
Cc1cccc(NC(=O)/C(C#N)=C\c2cc(C)n(-c3ccc(C(=O)O)cc3)c2C)c1 | -3 | i | -7 | i | -7 | 2 | nt | nt | nt | nt | nt
C[C@]12CC[C@@H]3c4cc(O)c(O)cc4CC[C@H]3[C@@H]1CC[C@@H]2O | 2 | i | nt | i | 7 | 1 | nt | nt | nt | nt | nt
SMILES | NOD2-RIPK2 inh | ANO1 block | TLR4 MyD88 comp | ANO1 activ | TLR9-MyD88 inh | m5-HT2A agonist | TLR9-MyD88 conf | BLA counter-1 | TLR9 CHO tox | NOD2 RIPK2 conf | BLA counter-2
COc1ccccc1N1C(=O)C2C(C(=O)c3ccccc3)=NN(c3ccccc3)C2C1=O (configuration not stated) | 52* | i | nt | i | 47* | -4 | 26* | 25 | 2 | 59* | 64*
CC(C)CN1CCN(Cc2ccc(CN3CCCCC3)s2)CC1CCO (configuration not stated) | -9 | i | 6 | i | -3 | -1 | nt | nt | nt | nt | nt
Cc1cccc(OCCC(=O)NNC(=O)Cn2nc(C)cc2C)c1 | -7 | nt | nt | i | 7 | 1 | nt | nt | nt | nt | nt
CCOc1cc(C)c(C(C)C)cc1S(=O)(=O)NCc1ccccn1 | -15 | i | -6 | i | -9 | 4 | nt | nt | nt | nt | nt
C=CCn1c(Sc2ncc([N+](=O)[O-])s2)n[nH]c1=O | 63* | i | nt | i | 32* | -7 | 44* | -2 | 99* | 77* | 15*
C1=C(c2ccccc2)Nc2ncnn2C1c1ccccc1 (configuration not stated) | 35* | i | nt | i | 25* | 3 | 11 | 12 | 1 | 1 | 5
COC(=O)c1ccc(-n2c(C)ccc2-c2ccccc2)cc1 | -2 | i | 1 | i | -8 | 0 | nt | nt | nt | nt | nt
Cc1c(Cl)c(=O)n2c(=O)c(Cl)c(C)n12 | 24* | i | 9 | i | 26* | -8 | 12 | 14 | 1 | 37* | 40*
Cc1ccc(-c2nc3cnccn3c2Nc2c(C)cccc2C)o1 | 49* | i | 17 | i | 29* | -2 | 14 | 18 | 9 | 36* | 41*
